Results filed as inconclusive are left out. Where a call stands in place of a potency, no number is given. Active and inactive are the calls of the source. Calls follow the shape of the dose curve; as a rule, active = well fitted inhibition curve with a large enough effect in the repeat runs; inconclusive = weak or mixed curves; inactive = no such curve, though single readings can be large or run the other way.
biological target: Cytochrome P450 2C19 (Homo sapiens) (UniProt P33261); assay: Cytochrome P450 Family 2 Subfamily C Member 19 (CYP2C19) small molecule antagonists: luciferase reporter qHTS assay (AID 1671197); conditions: P450-Glo CYP2C19 enzyme, luciferin luminescence, 1 h; series mostly up to 115 µM; also: nearly all actives have a fitted effect of over 65% in size
Sequence (P33261 whole entry, looked up): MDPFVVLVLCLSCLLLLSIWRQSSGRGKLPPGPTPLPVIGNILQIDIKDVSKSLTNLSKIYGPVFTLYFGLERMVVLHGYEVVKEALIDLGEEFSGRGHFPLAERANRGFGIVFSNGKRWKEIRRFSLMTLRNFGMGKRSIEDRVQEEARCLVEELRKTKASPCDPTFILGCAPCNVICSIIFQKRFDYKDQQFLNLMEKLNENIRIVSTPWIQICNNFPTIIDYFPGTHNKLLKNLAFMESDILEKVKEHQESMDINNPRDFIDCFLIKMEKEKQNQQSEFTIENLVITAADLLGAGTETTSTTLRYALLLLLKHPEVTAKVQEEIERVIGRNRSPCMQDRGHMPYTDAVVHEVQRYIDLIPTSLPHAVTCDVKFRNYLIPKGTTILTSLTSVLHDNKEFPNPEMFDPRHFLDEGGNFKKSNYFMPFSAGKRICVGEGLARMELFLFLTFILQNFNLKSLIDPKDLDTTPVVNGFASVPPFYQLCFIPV
How it was run: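 Relative luminescence units recorded 20 min after the detection reagent stopped a 1 h, 37C CYP2C19 reaction on proluciferin substrate, which was started by NADPH regeneration following 10 min room-temperature compound preincubation; ketoconazole positive control.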
Potency is read from the fitted curve at half-maximal effect.

Row | SMILES | Potency | activity change, negative = inhibition
1 | CCCCCCCCOC(=O)CCCCCCCCC(=O)OCCCCCCCC | inactive | 
2 | O=C1CCCc2ccccc21 | inactive | 
3 | O=c1oc2c(O)c(O)cc3c(=O)oc4c(O)c(O)cc1c4c23 |  | 0.227% [at 23.6 µM] (inactive)
4 | O=C(CCCl)NCc1ccccc1 | inactive | 
5 | NCCC(O)(P(=O)(O)O)P(=O)(O)O | inactive | 
6 | NCCCN1CCN(CCCN)CC1 | inactive | 
7 | CCCCCCCCCC/C=C/C#N | inactive | 
8 | O=C(O)c1cccc(Cl)c1Cl | inactive | 
9 | FC(F)(F)c1ccccc1 | inactive | 
10 | CCCCCCOc1ccc(N)cc1 | 2 µM (active) | 
11 | O=C(O)C(=O)Cc1c[nH]c2ccccc12 | 79.6 µM (active) | 
12 | O=CCCc1ccccc1 | 25.2 µM (active) | 
13 | CCCCCCCCCC#N | inactive | 
14 | CCCC1CCC(=O)O1 (stereo not drawn) | inactive | 
15 | CC(C)(C)C1CCCCC1=O (stereo not drawn) | inactive | 
16 | CN(C)Cc1ccccc1 | inactive | 
17 | CNCCC(Oc1ccccc1OC)c1ccccc1 (stereo not drawn) | inactive | 
18 | CC(C)C1=CC2=CC[C@@H]3[C@](C)(CCC[C@@]3(C)C(=O)O)[C@H]2CC1 | 35.6 µM (active) | 
19 | COc1ccc(Nc2ccc(OC)cc2)cc1 | 2.29 µM (active) | 

Row | SMILES | Potency | activity change, negative = inhibition
20 | CC(=O)OC1C2(C)CCC(C2)C1(C)C (stereo not drawn) | inactive | 
21 | CCN(O)CC | inactive | 
22 | CCCCCOc1ccc(C2SC(=O)NC2=O)cc1OCC (stereo not drawn) | inactive | 
23 | Cc1ccc([N+](=O)[O-])cc1Cl | inactive | 
24 | Cc1nc(-c2ccccn2)ncc1C(=O)Nn1cc(C)c2cc(F)ccc21 | 56.4 µM (active) | 
25 | CCN(CCCc1ccccc1)CCCc1ccccc1 | 6.92 µM (active) | 
26 | CC(C)(C)c1ccc(OC(=O)c2ccccc2O)cc1 | inactive | 
27 | Cn1cnc2c(F)c(Nc3ccc(Br)cc3Cl)c(C(=O)NOCCO)cc21 | 8.71 µM (active) | 
28 | CCCN(CCC)C(=O)C(CCC(=O)O)NC(=O)c1ccccc1 (stereo not drawn) | inactive | 
29 | O=C(O)CN(CCN(CC(=O)O)CC(=O)O)CCN(CC(=O)O)CC(=O)O |  | 49.7% [at 23.6 µM] (inactive)
30 | Cc1cc2c(s1)Nc1ccccc1N=C2N1CCN(C)CC1 | inactive | 
31 | OCCN(CCO)CCN(CCO)CCO | inactive | 
32 | Cc1nc(N)nc(N)c1-c1ccc(Cl)c(Cl)c1 | inactive | 
33 | CCCCC1CCC(=O)O1 (stereo not drawn) | inactive | 
34 | C=CC1CO1 (stereo not drawn) | inactive | 
35 | CCCCCCCCCCCCOCCOS(=O)(=O)O | 79.6 µM (active) | 
36 | Nc1ccc(Oc2ccc(N)c(N)c2)cc1 | 20 µM (active) | 
37 | CCCc1c2oc(C(=O)O)cc(=O)c2cc2c(=O)cc(C(=O)O)n(CC)c12 | inactive | 
38 | O=C1CCCCC1C1CCCCC1 (stereo not drawn) | inactive | 

From PubChem BioAssay (Tox21)
